Source: PubChem BioAssay
Shown are actives, neighbours in structure and some others; about 12% of the full set was active somewhere.
Sm TGR block: inhibitors of Schistosoma mansoni thioredoxin glutathione reductase. Q962Y6. purified TGR, DTNB reduction, TNB absorbance 405 nm. Potency, µM (titrated, usually from 114 µM), most hits filed as inhibitors. 360,000 tested, 3% active. AID 485364; note: nearly all actives have a fitted effect of over 60% in size
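First, TGR (20 nM dispensed) and NADPH were mixed with compound. Second, a 15 min room-temperature incubation followed. Third, further NADPH and then DTNB were added to start the reaction. Finally, TNB absorbance was monitored kinetically.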
AmpC inh detg: AmpC beta-lactamase inhibition with detergent present; Potency, µM (highest dose often 114 µM), actives largely listed as inhibitors; P00811; 370,000 tested, 0.041% active; AmpC hydrolysis of nitrocefin, absorbance 480 nm, 0.01% Triton; AID 485294; note: nearly all actives have a fitted effect of over 25% in size
Target sequence (P00811 whole entry, looked up): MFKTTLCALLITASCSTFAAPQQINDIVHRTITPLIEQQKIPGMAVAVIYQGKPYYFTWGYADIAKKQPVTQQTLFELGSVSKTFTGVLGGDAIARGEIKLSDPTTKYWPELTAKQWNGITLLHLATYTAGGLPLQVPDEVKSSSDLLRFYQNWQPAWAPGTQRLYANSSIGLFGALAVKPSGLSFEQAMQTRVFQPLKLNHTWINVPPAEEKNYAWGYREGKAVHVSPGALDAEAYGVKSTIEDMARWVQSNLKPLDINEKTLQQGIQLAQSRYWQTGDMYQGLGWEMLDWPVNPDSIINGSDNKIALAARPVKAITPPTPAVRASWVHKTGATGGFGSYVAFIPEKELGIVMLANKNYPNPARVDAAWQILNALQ
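AmpC (5.3 nM in the dispensed reagent) in 20 mM phosphate pH 7.0 with 0.01% (detergent screen) or 0.0001% Triton X-100 was preincubated with compounds for 15 min at room temperature. Nitrocefin was then added from an 800 uM solution, and hydrolysis was followed at 480 nm.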
Pf growth 48h: P. falciparum growth inhibition at 48 hours (one generation) | P. falciparum luciferase growth in erythrocytes, 48 h | Potency, µM (top dose mostly 28.7 µM), hits mostly inhibitors | 310,000 tested, 5.9% active | AID 504832
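Compounds are pin-transferred into medium, infected erythrocytes (2% hematocrit, 0.1% parasitemia final) are added, and plates sit one parasite generation at 37 C in 5% CO2. Detection reagent is then added and luminescence measured.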
Pf growth 96h: P. falciparum growth inhibition at 96 hours. AID 504834. 320,000 tested, 6.9% active. Potency, µM (doses to about 28.7 µM), usual class: inhibitors. P. falciparum luciferase reporter growth, 96 h
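Cell-based qHTS: luciferase-tagged P. falciparum in erythrocytes (2% hematocrit, 0.05% parasitemia final) incubated with compounds for 96 hours, 37 C, 5% CO2; luciferase detection reagent then added and luminescence measured.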
SARS PLpro yeast: inhibitors of SARS-CoV papain-like protease in yeast | S. cerevisiae expressing SARS-CoV PLpro, growth rescue | Potency, µM (titrated, usually from 32.9 µM), usual class: activators | 330,000 tested, 0.19% active; calls by dose curve; note: nearly all actives have a fitted effect of over 55% in size
AmpC no deterg: blocks E. coli AmpC beta-lactamase in detergent-free assay; P00811; AmpC nitrocefin hydrolysis, absorbance 480 nm, 0.0001% Triton; Potency, µM (top dose mostly 57.1 µM), usual class: inhibitors; 330,000 tested, 0.52% active; AID 485341; note: nearly all actives have a fitted effect of over 20% in size
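AmpC (5.3 nM in the dispensed reagent) in 20 mM phosphate pH 7.0 with 0.01% (detergent screen) or 0.0001% Triton X-100 was preincubated with compounds for 15 min at room temperature. Nitrocefin was then added from an 800 uM solution, and hydrolysis was followed at 480 nm.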
Each line names hits and unclear results; the compound was inactive in the other large screens. Unless noted, calls come from the whole dose curve; as a rule, active = well fitted curve in the direction sought with a large enough effect; inconclusive = small, poorly fitted or top-dose-only effect, or another doubt; inactive = no such curve, though single readings can be large; an effect the other way counts as inactive or inconclusive.

O=C(CNc1ccc(F)cc1Cl)Nc1cccc(S(=O)(=O)N2CCCCC2)c1	Pf growth 48h inconclusive, Pf growth 96h inconclusive
CCCSc1nc(O)c(C2OC(=O)c3c2ccc(OC)c3OC)c(=O)n1-c1ccccc1 (centres undefined)	Sm TGR block 11.2µM, AmpC inh detg inconclusive (no result: Pf growth 48h)
N=c1c2c(n(Cc3cccc(Cl)c3)c3c1CCC3)CCCC2	Pf growth 48h 0.26µM
O=S1(=O)[C@H]2C[C@H](CO)O[C@@]2(CO)CN1Cc1ccc(-c2cccc(Cl)c2)cc1	none (no result: Sm TGR block, AmpC inh detg, Pf growth 48h, Pf growth 96h)
C[C@@H](C(=O)Nc1ccc2ccccc2c1)[C@H]1C[C@]1(C)[C@H](NC(=O)c1cccnc1)c1ccccc1	Pf growth 48h 5.2µM, Pf growth 96h 5.2µM
COc1cc(N[C@@H](C)CCCN)c2ncccc2c1	Pf growth 48h 0.809µM, Pf growth 96h 0.573µM (no result: Sm TGR block, AmpC inh detg, SARS PLpro yeast, AmpC no deterg)
CCN1CCCC1CNC(=O)c1cc2c(C)nc3ccccc3c2o1 (centres undefined)	Pf growth 48h 9.3µM, Pf growth 96h inconclusive
CCCCSc1nc2c(c(=O)[nH]c(=O)n2C)n1CCc1ccccc1	AmpC inh detg inconclusive, Pf growth 48h inconclusive, Pf growth 96h inconclusive
COc1ccc(N2CCN(C(=O)Cc3c(C(=O)O)c(C)cn3C)CC2)cc1	none (no result: Pf growth 48h, Pf growth 96h, SARS PLpro yeast, AmpC no deterg)
CCOc1ccc(C(=O)N2CCN(S(=O)(=O)c3cccs3)CC2)c(OCC)c1	Pf growth 48h inconclusive
Cc1nn(C)c(Cl)c1S(=O)(=O)N[C@@H](c1ccccc1)[C@]1(C)C[C@H]1[C@@H](C)C(=O)Nc1ccc2ccccc2c1	none
CCOC(=O)c1cc(C)n(CC2CCC(C(=O)Nc3cc(OC)cc(OC)c3)CC2)c1C (centres undefined)	none (no result: Pf growth 48h, Pf growth 96h, SARS PLpro yeast, AmpC no deterg)
COc1ccccc1NS(=O)(=O)c1cccc(NC(=O)Nc2ccccc2)c1	none
CCc1ccc(N(CC(=O)NC2CCCCC2)S(=O)(=O)c2c(C)noc2C)cc1	Pf growth 96h 1.85µM (no result: Pf growth 48h)
O=C(O)c1sc2cccc(Cl)c2c1Cl	Pf growth 48h inconclusive, Pf growth 96h 1.3µM
Cc1cc(C(C)(C)C)c(OC(=O)[C@@H]2OC(c3ccccc3)=C[C@H]2c2ccccc2)c(C(C)(C)C)c1	Pf growth 48h 5.22µM, Pf growth 96h inconclusive
Cc1ccc2c(c1)/C(=C/c1ccc(F)cc1)C(=O)N2	Pf growth 48h inconclusive
N#Cc1ccc(CN2CCN(C(=O)CNC(=O)Cc3ccccc3)CC2)cc1	AmpC inh detg inconclusive
CCCCCn1c(=O)c(C(=O)NCCc2ccccc2)c(O)c2ccccc21	AmpC inh detg inconclusive, Pf growth 48h 14.7µM, Pf growth 96h 5.86µM
Cc1[nH]n(-c2ccccc2)c(=O)c1-c1cccc(Cl)c1	Pf growth 48h 1.7µM, Pf growth 96h 1.5µM
CCOC(=O)c1ccc2ncc3c(-c4ccccc4)nn(-c4ccc(F)c(Cl)c4)c3c2c1	none (no result: Pf growth 48h, Pf growth 96h, SARS PLpro yeast, AmpC no deterg)
O=C1COc2ccc(C(=O)CCl)cc2N1	Sm TGR block 3.5µM, Pf growth 48h inconclusive, Pf growth 96h inconclusive
O=C(c1ccco1)N1CCN(Cc2nc3ccccc3c(=O)n2-c2ccc(F)cc2)CC1	Pf growth 96h 9.3µM (no result: Pf growth 48h)
O=c1[nH]c2ccccc2n1CCCN1CCC(n2c(=O)[nH]c3cc(Cl)ccc32)CC1	Pf growth 48h 11µM, Pf growth 96h 4.8µM
CCOC(=O)CC(NC(=O)Cc1cccs1)c1ccccc1Cl (centres undefined)	Sm TGR block 89µM
COc1ccc(NC(=O)c2ccccn2)cc1S(=O)(=O)N1CCOCC1	none
O=C1NC[C@@H](Cc2cccc3ccccc23)N(CC2(c3ccccc3)CC2)C1=O	Pf growth 48h 11.7µM, Pf growth 96h 13.1µM
COCCn1c(SCC(=O)c2ccccc2)nc2cc(C(=O)NC3CCCC3)ccc2c1=O	none (no result: Pf growth 48h, Pf growth 96h, SARS PLpro yeast, AmpC no deterg)
COC(=O)c1ccc(CSc2nnc(CNC(=O)COc3ccc(Cl)cc3)o2)o1	Pf growth 96h 5.9µM
CCCNC(=O)Cn1c2ccccc2c2nc(=O)cc(C)n21	AmpC inh detg inconclusive, Pf growth 96h 8.3µM (no result: Pf growth 48h)
COc1ccc(CN2CCN(Cc3cccc(OC)c3)C(CCO)C2)cc1 (centres undefined)	none
